# Laboratory results taken from PubChem BioAssay AID590 (National Center for Advancing Translational Sciences (NCATS), 2007).
# Out of some 59,000 compounds screened, about 6,500 (11%) were called active. Roughly 15% stayed inconclusive and do not appear here. Rule as the data show it: active = max dye-equivalent concentration above about 10 nM; inconclusive = mostly about 1.1 nM to 9.6 nM; inactive = weaker than that. Shown is part of a subset that was picked to be rich in actives.
# Assay: qHTS Assay for Spectroscopic Profiling in A350 Spectral Region
# Settings: Compound autofluorescence, 340/450 nm, Alexa 350 dye-equivalents; active compounds read high
row,Compound,max dye-equivalent concentration
1,COC(=O)N1CN(C(=O)OC)CN(C(=O)OC)C1,inactive
2,O=c1[nH]nc(CSCc2ccccc2Cl)[nH]1,inactive
3,CN(Cc1ccco1)c1cc(-c2ccccc2C(F)(F)F)ncn1,inactive
4,O=C(CSc1nc(-c2ccco2)cc(C(F)(F)F)n1)NCc1cccs1,inactive
5,COc1ccc(CSc2nc(N3CCOCC3)c3c(c2C#N)CC(C)(C)OC3)cc1,34 nM (active)
6,CC(C)OCCCNC(=O)C1CC(=O)N(C2CCCCCCC2)C1 (stereo unspecified),inactive
7,Cc1cccn2c(=O)c3cc(C(=O)N4COCC4(C)C)n(C)c3nc12,900 nM (active)
8,Cc1oc2nc(SCC(=O)NCc3cccnc3)nc(N)c2c1C,inactive
9,C=C(C)COc1ccc(-c2n[nH]c(C)c2-c2ccccc2OC)c(O)c1,inactive
10,CS(=O)(=O)N(CC(=O)N1CCN(c2cccc(Cl)c2)CC1)c1ccccc1,inactive
11,CCn1c(SCC(=O)Nc2nccs2)nnc1-c1ccncc1,inactive
12,COc1ccc(CCn2c(-c3ccco3)nc3nc4ccccc4nc32)cc1OC,11 nM (active)
13,C#CCN1C(=O)C(O)(CC(=O)c2cc(OC)ccc2OC)c2ccccc21 (stereo unspecified),14 nM (active)
14,COCCNc1ncnc2ccc(-c3cccnc3)cc12,inactive
15,COc1ccc(-c2nnn(CC(=O)N(CCO)C(C(=O)NC3CCCC3)c3ccc(F)cc3)n2)cc1 (stereo unspecified),inactive
16,COCCn1c(=O)c(-c2ccc(OC)cc2)nc2cnc(Oc3cccc(Cl)c3)nc21,13 nM (active)
17,Cc1ccc2cccc(O)c2[n+]1[O-],16 nM (active)
18,CC(CCO)Nc1nc2c([nH]1)c(=O)n(C)c(=O)n2C (stereo unspecified),inactive
19,COC(=O)c1ccc(CSc2ccccc2C)o1,inactive
20,O=C(OCC(=O)N1CCN(C(=O)c2ccco2)CC1)c1ccccc1Cc1ccccc1,inactive
21,O=c1ccn(Cc2ccccc2Cl)cc1,inactive
22,CCn1nnc(NC(=O)c2c(OC)cccc2OC)n1,inactive

row,Compound,max dye-equivalent concentration
1,O=C(NC1CCCCC1)n1c(=O)oc2cc(S(=O)(=O)N3CCCCC3)ccc21,inactive
2,Cc1ccnc(NC(=O)c2ccc(NC(=O)c3ccco3)cc2)c1,inactive
3,Cc1cc(=O)n2c3c(cccc13)CCC2,inactive
4,Cc1c(NC(=O)c2cccnc2)c(=O)n(-c2ccccc2)n1C,inactive
5,O=c1c2[nH]c3ccc(Cl)cc3c2ncn1Cc1ccccn1,inactive
6,Cn1c(=O)[nH]c(=O)c2c1nc(N(CCO)Cc1ccccc1)n2Cc1ccccc1Cl,inactive
7,CCc1nnc(NC(=O)c2c(O)c3c([nH]c2=O)CCCC3)s1,inactive
8,O=C(CSc1nnc(-c2cccs2)n1-c1ccccc1)NCc1ccco1,11 nM (active)
9,O=C(c1cccs1)N1CCCC(c2nc(-c3ccc(F)cc3)no2)C1 (stereo unspecified),inactive
10,O=c1cc(-c2ccc(O)c(O)c2)oc2cccc(O)c12,inactive
11,CCOCC(=O)Nc1sc2c(c1C(=O)OCC)CCCC2,inactive
12,CC(C)c1ccc(NC(=O)NC2CCCCC2)cc1,inactive
13,O=C(c1ccc2c(c1)C(=O)N(c1ccc(Cl)cc1)C2=O)N1CCN(c2ccccn2)CC1,inactive
14,COc1cc(C(=O)Nc2oc(-c3ccccc3)c(-c3ccccc3)c2C#N)cc(OC)c1OC,11 nM (active)
15,O=C(c1cccc(F)c1)N1CCC2(CCCN(Cc3ccncc3)C2)CC1,inactive
16,CCOCCN(C=O)c1cccc(OC)c1,inactive
17,COc1ccc2c(c1)CCc1c(C(=O)N3CCc4ccccc4C3)noc1-2,inactive
18,COc1ccc(-n2c(SCC(=O)NCc3cccs3)nnc2-c2ccoc2C)cc1,27 nM (active)
19,COC(=O)c1ccc(NC(=O)CSc2nnc(CNc3ccc(OC)cc3)n2C)cc1,inactive
20,CC(=O)c1ccc(NC(=O)N[C@@H](Cc2ccccc2)C(=O)O)cc1,inactive
21,COc1cccc(CN2C(=O)CCC2(C)C(=O)NC2CCCCCC2)c1 (stereo unspecified),inactive
22,CCOC(=O)N1CCN(CC(=O)c2ccc3c(c2)CCN3)CC1,17 nM (active)

row,Compound,max dye-equivalent concentration
1,COC(=O)Nc1nc2ccc(Sc3ccccc3)cc2[nH]1,16 nM (active)
2,COC(=O)c1cc(Cl)c(NC(=O)c2ccco2)cc1OC,inactive
3,Cn1c(=O)c2c(nc(CN3CCOCC3)n2Cc2ccccc2)n(C)c1=O,inactive
4,CCCCn1nnnc1NCc1cc(OC)c(OC)c(OC)c1,inactive
5,C[C@@H]1C[C@H]2[C@@H]3C[C@H](F)C4=CC(=O)C=C[C@@]4(C)[C@]3(F)[C@H](O)C[C@]2(C)[C@@]1(O)C(=O)CO,inactive
6,COc1cccc(NS(=O)(=O)c2ccc3[nH]cc(C(=O)NCCCOC(C)C)c(=O)c3c2)c1,inactive
7,COc1cccc(-c2nnc(N(C)C(=O)c3ccno3)s2)c1,32 nM (active)
8,CCC(c1nnnn1Cc1ccccc1)N(Cc1cc2cc(OC)ccc2[nH]c1=O)CC1CCCO1 (stereo unspecified),32 nM (active)
9,O=C(c1ccccc1)N1CCN(C(=O)N2CCCCC2)CC1,inactive
10,O=C1c2cccnc2C(Nc2ccc(S(=O)(=O)N3CCCCCC3)cc2)N1Cc1ccccc1 (stereo unspecified),inactive
11,c1ccc(-n2nnnc2N2CCOCC2)cc1,inactive
12,CCn1c(=N)c(S(=O)(=O)c2ccc(F)cc2)cc2c(=O)n3ccccc3nc21,780 nM (active)
13,Cc1ccc(C)n1-c1ccncc1,inactive
14,Cc1nc2cnc(N3CCNCC3)nc2n(Cc2ccc(F)cc2)c1=O,110 nM (active)
15,C=CCC(NCCCO)c1cccc(OC)c1OC (stereo unspecified),inactive
16,COc1cccc(Cn2c(=O)c(-c3ccccc3)nc3cnc(OC)nc32)c1,inactive
17,O=C(NCc1ccc2c(c1)OCO2)c1ccc2c(c1)C(=O)N(CC1CCCO1)C2=O (stereo unspecified),inactive
18,O=c1oc2cc(O)ccc2cc1-c1ccc(F)cc1,100 nM (active)
19,CCOc1ccc2c(c1)cc(CN(C(=O)CC)C1CCCCC1)c1nnnn12,inactive
20,O=C(Nc1ccc(Oc2ccccc2)cc1)c1ccco1,inactive
21,CN1c2ccccc2-c2nc3ccccc3n2C1c1ccco1 (stereo unspecified),3400 nM (active)
22,Fc1ccccc1OCCCCn1cncn1,inactive

row,Compound,max dye-equivalent concentration
1,Cc1ccc(-c2ccc(=O)n(CC(=O)NCCCN3CCCCC3)n2)cc1,inactive
2,CCOC(=O)c1c(C(C#N)C#N)cc(C)nc1C,inactive
3,CCOc1cc(C2C(C(=O)OC)=CN(C3CCCC3)C=C2C(=O)OC)cc(Br)c1O,230 nM (active)
4,COCCCn1c2nc3ccccc3nc2c2c(=O)n(Cc3ccc(Cl)cc3)c(C)nc21,380 nM (active)
5,CC(NC(=O)c1cc(-c2ccccc2)on1)c1ccccc1 (stereo unspecified),inactive
6,Cc1ccc(-n2ncc3c2ncn2nc(-c4ccco4)nc32)c(C)c1,inactive
7,Cc1nc2nc3c(cn2n1)C(=O)CC(c1ccccc1)C3 (stereo unspecified),inactive
8,CCC(=O)Nc1cccc(NC(=O)c2cccnc2)c1,inactive
9,O=C(Cn1nnc2ccccc2c1=O)Nc1cc(C(F)(F)F)ccc1N1CCOCC1,inactive
10,CC(C)OC(=O)C(C#N)c1nc2ccccc2nc1N1CCN(Cc2ccc3c(c2)OCO3)CC1 (stereo unspecified),120 nM (active)
11,O=C(COC(=O)c1ccc(Oc2ccccc2)cc1)Nc1nnc(-c2ccccc2)o1,inactive
12,CCOc1ccccc1NC(=O)Nc1cc(OC)ccc1OC,inactive
13,O=c1[nH]nc(Cc2ccccn2)c2ccccc12,inactive
14,NS(=O)(=O)c1cc(C(=O)O)c(Cl)c([N+](=O)[O-])c1Cl,inactive
15,COC(=O)[C@@H](NC(=O)NCc1cccc(OC)c1)C(C)C,inactive
16,COC(=O)c1ccc(CSc2nc3ccccc3c(=O)n2-c2cccc(OC)c2)o1,inactive
17,O=C(COc1ccccc1F)NC1CC1,inactive
18,Cc1noc(C)c1-c1cc(NCc2cccnc2)ncn1,inactive
19,O=C(Nc1ncccn1)c1cccs1,inactive
20,COc1ccc(OCc2ccc(-c3nc4ccccc4c(=O)n3N)o2)cc1,inactive
21,CCN1C(=O)/C(=C\N2CCN(c3cccc(Cl)c3)CC2)SC1=S,inactive
22,CC1(C)CC(=O)NC=C(c2ccccc2)C1,inactive

row,Compound,max dye-equivalent concentration
1,COc1ccccc1N(C(=O)Cn1nnc2ccccc21)C(C(=O)NCc1ccco1)c1ccc(C)o1 (stereo unspecified),inactive
2,COCCCNC(=O)C1CC(=O)N(c2ccc(C)cc2)C1 (stereo unspecified),inactive
3,O=C(N1CCOCC1)N1CCOCC1,inactive
4,CC(=O)c1cccc(NC(=O)N2CCCC2C(=O)NCCC(C)C)c1 (stereo unspecified),inactive
5,Cc1csc(NC(=O)CN2CCCCCC2)n1,inactive
6,Cc1ccccc1NC(=O)c1cc(S(=O)(=O)N2CCOCC2)cs1,inactive
7,CCN(CC)S(=O)(=O)c1cccc(C(=O)Nc2cc(C)nn2-c2nc(C)cc(C)n2)c1,inactive
8,Cc1ccc(OCc2nc(C#N)c(N3CCCC3)o2)cc1,inactive
9,CCOC(=O)c1[nH]cnc1C(=O)NC1CCCCC1,inactive
10,Cc1nn(-c2ccccc2)c(C)c1C(=O)OCC(=O)NC(=O)NC1CCCCC1,inactive
11,O=C(Nc1ccc(F)cc1)c1cccnc1N1CCOCC1,inactive
12,CCOC(=O)c1c(N)c(C#N)nn1-c1ccccc1C(=O)OC,inactive
13,COc1ccccc1CNC(=O)C1CCN(c2nc3ccccc3o2)CC1,inactive
14,CCOC(=O)N1CCN(C(=O)c2cn(C)c3ccc(S(=O)(=O)N4CCCC4)cc3c2=O)CC1,inactive
15,CC(C)Oc1ccc(C2NC(=O)NC2=O)cc1 (stereo unspecified),inactive
16,O=C(O)CN1C(=O)CC(Cc2ccccc2)C1=O (stereo unspecified),inactive
17,CCn1c(=O)cc(SCC(=O)NCc2ccc3c(c2)OCO3)c2ccccc21,inactive
18,CCNC(=O)CCc1nc(-c2ccc(C(C)(C)C)cc2)no1,inactive
